Active and inactive are the calls of the source. Unless noted, the rule behind the calls is not given here.

Experimental findings from PubChem BioAssay are described below.

Test [1] is described as follows: anti-His antibody binders, primary screen, artefact control for SMM control protein annotation, biochemical, small-molecule microarray, 635 nm fluorescence (AID 1128).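 Note: score merges feature fluorescence with signal-to-noise for each printed compound spot.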 The note with it: anti-His Alexa647 antibody binding, higher = more signal.
Test [2] has as its system Human papillomavirus type 1a E7 protein (residues 1-88). Put plainly: HPV1a E7 small-molecule binders, primary screen, biochemical, small-molecule microarray, residues 1-88, 635 nm (AID 1129). Particulars: small-molecule microarray binding, fluorescence 635 nm; higher = more signal.
Test [3] has as its target Focal adhesion kinase 1 (Homo sapiens) (UniProt Q05397). Put plainly: small-molecule microarray binders of FAK, primary screen, biochemical, 635/667 nm fluorescence, BSA, DTT (AID 1130).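 Note: composite of spot emission at 667 nm and signal to noise over triplicate slides.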 Particulars: PTK2 binding, 635 nm fluorescence, higher = more signal.
Test [4] has as its system Fibrinogen (Alexa647-labelled). The test is described as follows: fibrinogen binders on compound microarrays, profiling panel, artefact control for SMM control-protein annotation, biochemical, small-molecule microarray, 635/667 nm fluorescence (AID 1131).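 Note: z-score merges 667 nm fluorescence with per-spot signal-to-noise over triplicate slides.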 The note with it: fibrinogen-A647 binding fluorescence, higher = more signal.
Test [5] has as its target Follistatin (Homo sapiens) (UniProt P19883). The test is described as follows: follistatin binders on small-molecule microarrays, primary screen, biochemical, small-molecule microarray, 635/667 nm fluorescence (AID 1132). The note with it: FST binding, 635 nm fluorescence, higher = more signal.
Test [6] deals with Fibroblast growth factor 2 (Homo sapiens) (UniProt P09038). Put plainly: FGF2 binders on small-molecule microarrays, primary screen, biochemical, small-molecule microarray, 635/667 nm fluorescence (AID 1133). The note with it: small-molecule microarray binding, FGF2, fluorescence 635/667; higher = more signal.
Test [7] in a line: mitochondrial membrane potential change in A549 cells, profiling panel, cell-based, JC-1 fluorescence, basal, 24 h, 100 nL (AID 1138).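 Note: A549 lung adenocarcinoma cells under basal conditions with no added stimulus; test concentration not given here.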 The note with it: higher = more signal.
A further test relates to Lefty1. Put plainly: Lefty1 binders on small-molecule microarrays, primary screen, biochemical, small-molecule microarray, 635/667 nm fluorescence (AID 1139). Particulars: small-molecule microarray binding, fluorescence 635/667; higher = more signal.
Test [8] concerns wheat germ agglutinin (Triticum aestivum), Alexa647-labelled. The test is described as follows: wheat germ agglutinin binders on compound microarrays, profiling panel, artefact control for SMM control-protein annotation, biochemical, small-molecule microarray, 635/667 nm fluorescence (AID 1140).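 Note: score merges 667 nm feature emission with signal to noise over triplicate slides.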 Particulars: WGA-A647 binding, 635 nm fluorescence, higher = more signal.
The target in test [9] is Luciferin 4-monooxygenase (Photinus pyralis) (UniProt P08659). The test is described as follows: firefly luciferase enzyme inhibitors, primary screen, biochemical, luminescence, purified enzyme, 2006 set (AID 1141).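 Note: cell-free assay with purified firefly luciferase at 100 ng per well in PBS; test concentration not given here.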 The note with it: SteadyGlo luminescence, 30 min, higher = more signal, called active from +8 up or from −8 down.
Test [10] relates to Wnt5a (protein binding on small-molecule microarray). The test is described as follows: Wnt5a binders on small-molecule microarray, primary screen, biophysical, 635/667 nm fluorescence (AID 1142).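 Note: fluorescence read at 667 nm with signal to noise per printed feature.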 Particulars: 635 nm fluorescence, higher = more signal.
A short description of test [11]: cell viability in Huh7 cells, primary screen, cytotoxicity control for HCV replication inhibitor project, CellTiter-Glo luminescence, basal, 48 h (AID 1143).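 Note: Huh7 hepatoma cells carrying a hepatitis C replication reporter with no stimulus; test concentration not given here.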 Particulars: Huh7 HCV replicon, higher = more signal, called active from +8 up or from −8 down.
A short description of test [12]: P. aeruginosa biofilm formation inhibitors, primary screen, PAO1 strain, BacTiter-Glo luminescence, LB-PBS (AID 1144). The note with it: 12 h, higher = more signal.
Test [13] in a line: CREB reporter modulators without forskolin, primary screen, cell-based, PC12, CRE-LacZ reporter, unstimulated (AID 1145). Particulars: no forskolin, luminescence, 4.5 h, higher = more signal, called active from +8 up or from −8 down.
Test [14] can be described thus: CREB reporter modulators under forskolin, primary screen, cell-based, PC12, CRE-LacZ reporter, forskolin-stimulated (AID 1146).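 Note: PC12 cells with 6xCRE LacZ reporter stimulated by forskolin 10 µM; beta-galactosidase reporter signal reflecting CREB driven transcription.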 The note with it: luminescence, 4.5 h, higher = more signal, called active from +8 up or from −8 down.
The target in test [15] is Streptavidin (Streptomyces avidinii) (UniProt P22629). The test is described as follows: streptavidin binders on small-molecule microarray, primary screen, artefact control for SMM compound annotation, biophysical, 635/667 nm fluorescence (AID 1147).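 Note: signal reflects streptavidin binding to arrayed compounds as a control protein.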 Particulars: streptavidin binding, higher = more signal.
Test [16] is described as follows: small-molecule binders of probe aInhba, primary screen, biochemical, small-molecule microarray, 635/667 nm fluorescence (AID 1148).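 Note: score merges 667nm spot fluorescence with signal-to-noise for antibody binding to printed compounds.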 The note with it: higher = more signal.
Test [17] has as its target Torsin-1A (Homo sapiens) (UniProt O14656). The test is described as follows: torsin A binders from cell lysate, primary screen, small-molecule microarray, wild-type, 635/667 nm (AID 1149). Particulars: COS7 hTOR1A-WT lysate, 635 nm fluorescence, higher = more signal.
Test [18] shares this target. The test is described as follows: small-molecule binders of mutant TOR1A in lysate, primary screen, cell lysate, small-molecule microarray, COS7 lysate, 635/667 nm fluorescence (AID 1150).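 Note: score pools 667 nm emission and signal to noise measuring lysate protein binding.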 The note with it: COS7 hTOR1A mutant lysate, 635 nm fluorescence, higher = more signal.
Test [19] has as its system Sonic hedgehog protein (Shh). Put plainly: small-molecule binders of Shh protein, primary screen, biochemical, small-molecule microarray, 635/667 nm fluorescence (AID 1151).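 Note: Shh protein binding to compounds spotted on small-molecule microarray slides; score combines spot fluorescence intensity with signal-to-noise across triplicate slides.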 The note with it: small-molecule microarray binding, 635 nm fluorescence; higher = more signal.

Sequence of Torsin-1A (Homo sapiens) (O14656 whole entry, looked up): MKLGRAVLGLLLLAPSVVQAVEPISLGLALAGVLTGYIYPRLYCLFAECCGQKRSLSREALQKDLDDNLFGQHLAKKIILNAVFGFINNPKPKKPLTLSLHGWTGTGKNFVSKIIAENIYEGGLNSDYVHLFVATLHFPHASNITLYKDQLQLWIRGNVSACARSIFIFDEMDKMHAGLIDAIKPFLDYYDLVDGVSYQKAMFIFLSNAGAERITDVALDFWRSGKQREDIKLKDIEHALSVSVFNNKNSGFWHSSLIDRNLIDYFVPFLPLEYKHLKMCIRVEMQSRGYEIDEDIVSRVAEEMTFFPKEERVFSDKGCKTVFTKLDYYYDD
Sequence of Luciferin 4-monooxygenase (Photinus pyralis) (P08659 whole entry, looked up): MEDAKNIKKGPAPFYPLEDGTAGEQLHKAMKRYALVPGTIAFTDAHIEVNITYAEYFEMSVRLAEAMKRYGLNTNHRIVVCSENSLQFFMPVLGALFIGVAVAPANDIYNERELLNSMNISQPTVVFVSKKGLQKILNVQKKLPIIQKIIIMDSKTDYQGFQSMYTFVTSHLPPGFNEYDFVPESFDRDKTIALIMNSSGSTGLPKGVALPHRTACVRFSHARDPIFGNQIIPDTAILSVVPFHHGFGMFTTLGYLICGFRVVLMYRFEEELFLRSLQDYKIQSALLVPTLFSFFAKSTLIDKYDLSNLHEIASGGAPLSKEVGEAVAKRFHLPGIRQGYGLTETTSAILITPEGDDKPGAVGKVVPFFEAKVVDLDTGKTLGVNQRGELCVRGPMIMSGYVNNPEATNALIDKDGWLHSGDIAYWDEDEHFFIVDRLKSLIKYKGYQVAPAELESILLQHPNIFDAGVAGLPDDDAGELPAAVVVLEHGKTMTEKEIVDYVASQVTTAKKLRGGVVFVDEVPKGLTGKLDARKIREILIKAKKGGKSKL
Sequence of Follistatin (Homo sapiens) (P19883 whole entry, looked up): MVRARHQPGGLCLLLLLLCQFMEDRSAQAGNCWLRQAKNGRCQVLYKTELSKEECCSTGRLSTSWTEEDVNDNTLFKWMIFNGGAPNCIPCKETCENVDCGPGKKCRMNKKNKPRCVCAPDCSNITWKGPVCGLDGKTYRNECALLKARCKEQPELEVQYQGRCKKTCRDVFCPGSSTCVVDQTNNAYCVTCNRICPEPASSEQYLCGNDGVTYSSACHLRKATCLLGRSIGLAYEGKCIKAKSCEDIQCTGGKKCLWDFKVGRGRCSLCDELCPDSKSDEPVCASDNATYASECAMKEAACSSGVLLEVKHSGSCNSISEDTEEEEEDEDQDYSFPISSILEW
Sequence of Streptavidin (Streptomyces avidinii) (P22629 whole entry, looked up): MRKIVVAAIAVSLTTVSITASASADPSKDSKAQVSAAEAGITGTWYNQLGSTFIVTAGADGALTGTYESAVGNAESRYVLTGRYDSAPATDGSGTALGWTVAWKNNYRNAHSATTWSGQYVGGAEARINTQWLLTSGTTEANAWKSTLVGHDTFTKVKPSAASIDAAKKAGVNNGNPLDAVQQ
Sequence of Focal adhesion kinase 1 (Homo sapiens) (Q05397 whole entry, looked up): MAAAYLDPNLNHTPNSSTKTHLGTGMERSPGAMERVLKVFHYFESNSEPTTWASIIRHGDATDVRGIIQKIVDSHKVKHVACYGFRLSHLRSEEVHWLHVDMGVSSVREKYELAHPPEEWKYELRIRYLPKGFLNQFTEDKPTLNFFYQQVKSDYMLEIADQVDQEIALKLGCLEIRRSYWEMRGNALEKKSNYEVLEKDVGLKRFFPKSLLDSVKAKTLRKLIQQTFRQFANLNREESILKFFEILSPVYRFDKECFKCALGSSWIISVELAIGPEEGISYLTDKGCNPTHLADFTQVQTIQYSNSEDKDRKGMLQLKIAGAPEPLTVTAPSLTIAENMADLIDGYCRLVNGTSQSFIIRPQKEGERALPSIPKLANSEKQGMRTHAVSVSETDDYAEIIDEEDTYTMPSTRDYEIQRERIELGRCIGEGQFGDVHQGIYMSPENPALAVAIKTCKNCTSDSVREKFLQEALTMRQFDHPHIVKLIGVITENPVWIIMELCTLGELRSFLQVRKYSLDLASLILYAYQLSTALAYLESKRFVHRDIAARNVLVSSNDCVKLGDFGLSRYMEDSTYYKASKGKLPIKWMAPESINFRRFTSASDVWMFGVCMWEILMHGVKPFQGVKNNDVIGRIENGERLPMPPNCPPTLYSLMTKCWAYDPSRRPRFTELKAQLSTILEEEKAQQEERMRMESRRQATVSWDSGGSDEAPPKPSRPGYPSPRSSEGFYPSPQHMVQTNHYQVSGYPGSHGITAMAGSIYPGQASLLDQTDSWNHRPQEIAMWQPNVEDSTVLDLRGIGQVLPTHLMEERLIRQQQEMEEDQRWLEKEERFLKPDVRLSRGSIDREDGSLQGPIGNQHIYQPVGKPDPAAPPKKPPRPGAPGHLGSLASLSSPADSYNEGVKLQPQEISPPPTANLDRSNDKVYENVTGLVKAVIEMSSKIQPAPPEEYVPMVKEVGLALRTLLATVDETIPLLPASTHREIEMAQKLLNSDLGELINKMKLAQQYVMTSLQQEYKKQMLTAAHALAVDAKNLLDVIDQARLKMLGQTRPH
Sequence of Fibroblast growth factor 2 (Homo sapiens) (P09038 whole entry, looked up): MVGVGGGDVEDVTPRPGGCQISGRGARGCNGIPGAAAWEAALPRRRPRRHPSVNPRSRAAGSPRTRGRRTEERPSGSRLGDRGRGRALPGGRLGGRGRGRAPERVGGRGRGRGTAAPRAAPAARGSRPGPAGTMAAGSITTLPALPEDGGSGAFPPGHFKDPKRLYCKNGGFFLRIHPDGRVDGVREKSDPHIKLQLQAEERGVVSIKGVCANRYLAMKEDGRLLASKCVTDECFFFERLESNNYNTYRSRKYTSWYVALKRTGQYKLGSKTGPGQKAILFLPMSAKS

`CC[C@@H](c1ccccc1)n1c(=O)n2n(c1=O)[C@H]1[C@H](O)[C@@H]3O[C@@H]3C(=NOC[C@@H](O)COCc3ccco3)[C@H]1CC2`: the composite z-score was -0.74 in [1]; -0.629 in [2]; 0.587 in [3]; -1.9 in [4]; 0.361 in test [5]; 0.167 in [6]. In addition, the composite z-score in the test with Lefty1 is 0.389; in test [8], 0.534; in [10], 0.112; in test [15] it was -0.715; in [16], -0.257; with Torsin-1A (Homo sapiens) [17] it was -0.354. Moreover, the composite z-score is -0.517 in the test with Torsin-1A (Homo sapiens) [18] and 1.07 in test [19]. Besides, the z-score in [7] was -0.0823; in test [9], -0.47 (inactive); in test [11], 0.456 (inactive); in test [12], 0.232 (inactive); in test [13], 0.704 (inactive); in [14] it was 0.427 (inactive).

As to `CC(C)(C)N1C(=O)[C@H]2[C@H]3[C@H](O)[C@H](O)CC(=O)[C@H]3CC[C@H]2C1=O`, the composite z-score was 0.875 in [1]; 0.496 in test [2]; -0.246 in test [3]; 0.584 in test [4]; 0.558 in test [5]; 0.399 in test [6]. Besides, the composite z-score with Lefty1 is 0.407; in test [8] it was 0.0902; in [10] it was -0.0509; in test [15], -0.0955; in test [16], -0.0405; with Torsin-1A (Homo sapiens) [17], 0.128. Also, the composite z-score in the test with Torsin-1A (Homo sapiens) [18] came out at 0.29; in [19], 0.696. Also, the z-score is -0.714 in [7]; 0.206 (inactive) in test [9]; -1.06 (inactive) in [11]; 0.925 (inactive) in test [12]; 0.62 (inactive) in test [13]; 0.95 (inactive) in test [14].

Consider `C#CCCCON=C1[C@H]2CCn3c(=O)n(C)c(=O)n3[C@H]2[C@H](O)[C@@H]2O[C@H]12`, for which the composite z-score is 0.196 in test [1]; 0.746 in [2]; -0.103 in [3]; 0.615 in test [4]; 0.72 in test [5]; 0.916 in test [6]. For the same compound, the composite z-score was 0.363 in the test on Lefty1; -0.0602 in test [8]; 0.119 in test [10]; 0.38 in test [15]; 0.0471 in test [16]; 0.326 with Torsin-1A (Homo sapiens) [17]. In addition, the composite z-score came to 0.693 in the test with Torsin-1A (Homo sapiens) [18] and 0.837 in [19]. In addition, the z-score in test [7] was 1; in test [9] it was -1.25 (inactive); in test [11] it was 0.119 (inactive); in [12] it was 0.806 (inactive); in test [13] it was 0.523 (inactive); in test [14], -0.149 (inactive).

Take `C#CCCCON=C1C[C@@H](O)[C@@H](O)[C@@H]2[C@@H]3C(=O)N(Cc4ccccc4)C(=O)[C@@H]3CC[C@@H]12`: the composite z-score was 0.309 in [1]; -0.032 in [2]; 0.0147 in [3]; -0.691 in [4]; -0.0389 in test [5]; 0.0054 in test [6]. Also, the composite z-score was 0.19 in the test with Lefty1; 0.249 in test [8]; 0.087 in [10]; -0.382 in [15]; -0.0675 in test [16]; 0.103 with Torsin-1A (Homo sapiens) [17]. Besides, the composite z-score in the test with Torsin-1A (Homo sapiens) [18] is 0.0159; in test [19], -0.523. For the same compound, the z-score in [7] is 0.477; in test [9] it was 0.807 (inactive); in [11], -0.0439 (inactive); in test [12], 0.943 (inactive); in test [13], -0.476 (inactive); in [14], 0.174 (inactive).

For `C[C@@H](c1ccccc1)N1C(=O)[C@H]2[C@H]3[C@H](O)[C@H](O)CC(=NO[C@@H]4O[C@H](CO)[C@@H](O)[C@H](O)[C@H]4O)[C@@H]3CC[C@H]2C1=O`, the composite z-score was 0.26 in [1]; 0.585 in test [2]; -0.0533 in [3]; 0.19 in test [4]; 0.31 in [5]; 0.281 in test [6]. The composite z-score is 0.351 with Lefty1; -0.0604 in test [8]; 0.0794 in test [10]; 0.238 in [15]; -0.0626 in test [16]; 1.1 with Torsin-1A (Homo sapiens) [17]. The composite z-score was 0.907 in the test with Torsin-1A (Homo sapiens) [18] and 0.116 in [19]. The z-score in test [7] was 0.269; in [9], 0.351 (inactive); in [11], 0.401 (inactive); in test [12] it was -0.783 (inactive); in test [13] it was -0.566 (inactive); in test [14] it was 0.331 (inactive).
